Data: the supplement of paper PMC8728848
Shown is part of a subset that was picked to be rich in the strongest signals.

Assays:
Experiment in all cases: glycan array binding signal (z-score within array); higher = stronger binding
Conditions in all cases: glycan notation: IUPAC condensed, linker removed
[1] = target: Fuc(a1-2)Gal
Method in brief: (§1)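 The Consortium for Functional Glycomics database supplied 3228 glycan arrays, of which those lacking an available protein sequence were dropped. The binding signal, a within-array Z-score, was averaged across arrays of the same protein sequence and across linkers. Negative scores can be read as non-binding.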

[2] = target: Fuc(a1-2)Gal(b1-4)GlcNAc(b1-2)Man(a1-3)[Fuc(a1-2)Gal(b1-4)GlcNAc(b1-2)Man(a1-6)]Man(b1-4)GlcNAc(b1-4)GlcNAc
Method in brief: as §1

[3] = target: Fuc(a1-2)[Gal(a1-3)]Gal(b1-3)GlcNAc
Method in brief: as §1

[4] = target: Fuc(a1-2)[Gal(a1-3)]Gal(b1-4)GlcNAc
Method in brief: as §1

[5] = target: Fuc(a1-2)[GalNAc(a1-3)]Gal
Method in brief: as §1

[6] = target: Fuc(a1-2)[GalNAc(a1-3)]Gal(b1-4)GlcNAc(b1-2)Man
Method in brief: as §1

[7] = target: Fuc(a1-2)[GalNAc(a1-3)]Gal(b1-4)GlcNAc(b1-2)Man(a1-3)[Fuc(a1-2)[GalNAc(a1-3)]Gal(b1-4)GlcNAc(b1-2)Man(a1-6)]Man(b1-4)GlcNAc(b1-4)GlcNAc
Method in brief: as §1

[8] = target: Fuc(a1-2)[GalNAc(a1-3)]Gal(b1-4)GlcNAc(b1-3)GalNAc
Method in brief: as §1

[9] = target: Fuc(a1-3)GlcNAc
Method in brief: as §1

[10] = target: Fuc(a1-3)[Gal(b1-4)]GlcNAc(b1-2)Man
Method in brief: as §1

[11] = target: Fuc(a1-3)[GalNAc(b1-4)]GlcNAc
Method in brief: as §1

[12] = target: Gal(a1-3)Gal(b1-3)[Fuc(a1-4)]GlcNAc(b1-2)Man(a1-3)[Gal(a1-3)Gal(b1-3)[Fuc(a1-4)]GlcNAc(b1-2)Man(a1-6)]Man(b1-4)GlcNAc(b1-4)GlcNAc
Method in brief: as §1

[13] = target: Gal(a1-3)Gal(b1-4)[Fuc(a1-3)]GlcNAc(b1-2)Man(a1-3)[Gal(a1-3)Gal(b1-4)[Fuc(a1-3)]GlcNAc(b1-2)Man(a1-6)]Man(b1-4)GlcNAc(b1-4)GlcNAc
Method in brief: as §1

[14] = target: Gal(a1-4)Gal(b1-3)GlcNAc(b1-2)Man(a1-3)[Gal(a1-4)Gal(b1-3)GlcNAc(b1-2)Man(a1-6)]Man(b1-4)GlcNAc(b1-4)GlcNAc
Method in brief: as §1

[15] = target: Gal(a1-4)Gal(b1-4)GlcNAc(b1-3)Gal(b1-4)Glc
Method in brief: as §1

[16] = target: Gal(b1-2)Gal
Method in brief: as §1

[17] = target: Gal(b1-3)GalNAc(b1-4)Gal(b1-4)Glc
Method in brief: as §1

[18] = target: Gal(b1-3)GlcNAc(b1-2)[Gal(b1-3)GlcNAc(b1-6)]Man(a1-6)[Gal(b1-3)GlcNAc(b1-2)Man(a1-3)]Man(b1-4)GlcNAc(b1-4)GlcNAc
Method in brief: as §1

[19] = target: Gal(b1-3)GlcNAc6S
Method in brief: as §1

[20] = target: Gal(b1-4)GlcNAc(b1-2)Man(a1-3)[GlcNAc(b1-2)Man(a1-6)]Man(b1-4)GlcNAc(b1-4)GlcNAc
Method in brief: as §1

[21] = target: Gal(b1-4)GlcNAc(b1-3)Gal(b1-4)GlcNAc(b1-3)Gal(b1-4)GlcNAc(b1-3)Gal(b1-4)GlcNAc(b1-2)[Gal(b1-4)GlcNAc(b1-3)Gal(b1-4)GlcNAc(b1-3)Gal(b1-4)GlcNAc(b1-3)Gal(b1-4)GlcNAc(b1-6)]Man(a1-6)[Gal(b1-4)GlcNAc(b1-3)Gal(b1-4)GlcNAc(b1-3)Gal(b1-4)GlcNAc(b1-3)Gal(b1-4)GlcNAc(b1-2)Man(a1-3)]Man(b1-4)GlcNAc(b1-4)[Fuc(a1-6)]GlcNAc
Method in brief: as §1

[22] = target: Gal(b1-4)GlcNAc(b1-3)Gal(b1-4)GlcNAc(b1-3)Gal(b1-4)GlcNAc(b1-3)Gal(b1-4)GlcNAc(b1-3)Gal(b1-4)GlcNAc(b1-2)Man(a1-3)[Gal(b1-4)GlcNAc(b1-3)Gal(b1-4)GlcNAc(b1-3)Gal(b1-4)GlcNAc(b1-3)Gal(b1-4)GlcNAc(b1-3)Gal(b1-4)GlcNAc(b1-2)Man(a1-6)]Man(b1-4)GlcNAc(b1-4)GlcNAc
Method in brief: as §1

[23] = target: Gal(b1-4)GlcNAc(b1-3)Gal(b1-4)GlcNAc(b1-3)Gal(b1-4)GlcNAc(b1-3)Gal(b1-4)GlcNAc(b1-3)Gal(b1-4)GlcNAc(b1-2)[Gal(b1-4)GlcNAc(b1-3)Gal(b1-4)GlcNAc(b1-3)Gal(b1-4)GlcNAc(b1-3)Gal(b1-4)GlcNAc(b1-3)Gal(b1-4)GlcNAc(b1-6)]Man(a1-6)[Gal(b1-4)GlcNAc(b1-3)Gal(b1-4)GlcNAc(b1-3)Gal(b1-4)GlcNAc(b1-3)Gal(b1-4)GlcNAc(b1-3)Gal(b1-4)GlcNAc(b1-2)Man(a1-3)]Man(b1-4)GlcNAc(b1-4)[Fuc(a1-6)]GlcNAc
Method in brief: as §1

[24] = target: Gal4S(b1-4)GlcNAc
Method in brief: as §1

[25] = target: Gal6S(b1-3)GlcNAc6S
Method in brief: as §1

[26] = target: GalNAc(b1-4)GlcNAc(b1-3)GalNAc(b1-4)GlcNAc
Method in brief: as §1

[27] = target: GlcA(b1-6)Gal
Method in brief: as §1

[28] = target: GlcNAc(a1-4)Gal(b1-4)GlcNAc(b1-3)Gal(b1-4)GlcNAc(b1-3)Gal(b1-4)GlcNAc
Method in brief: as §1

[29] = target: GlcNAc(a1-4)Gal(b1-4)GlcNAc(b1-3)Gal(b1-4)[Fuc(a1-3)]GlcNAc(b1-3)Gal(b1-4)[Fuc(a1-3)]GlcNAc
Method in brief: as §1

[30] = target: GlcNAc(b1-3)Gal(b1-4)GlcNAc(b1-2)Man(a1-3)[GlcNAc(b1-3)Gal(b1-4)GlcNAc(b1-2)Man(a1-6)]Man(b1-4)GlcNAc(b1-4)GlcNAc
Method in brief: as §1

[31] = target: GlcNAc(b1-3)Gal(b1-4)GlcNAc(b1-3)Gal(b1-4)GlcNAc(b1-3)Gal(b1-4)GlcNAc(b1-2)Man(a1-3)[GlcNAc(b1-3)Gal(b1-4)GlcNAc(b1-3)Gal(b1-4)GlcNAc(b1-3)Gal(b1-4)GlcNAc(b1-2)Man(a1-6)]Man(b1-4)GlcNAc(b1-4)[Fuc(a1-6)]GlcNAc
Method in brief: as §1

[32] = target: GlcNAc(b1-3)Gal(b1-4)GlcNAc(b1-3)Gal(b1-4)GlcNAc(b1-3)Gal(b1-4)GlcNAc(b1-2)[GlcNAc(b1-3)Gal(b1-4)GlcNAc(b1-3)Gal(b1-4)GlcNAc(b1-3)Gal(b1-4)GlcNAc(b1-6)]Man(a1-6)[GlcNAc(b1-3)Gal(b1-4)GlcNAc(b1-3)Gal(b1-4)GlcNAc(b1-3)Gal(b1-4)GlcNAc(b1-2)Man(a1-3)]Man(b1-4)GlcNAc(b1-4)[Fuc(a1-6)]GlcNAc
Method in brief: as §1

[33] = target: GlcNAc(b1-3)[GlcNAc(b1-4)][GlcNAc(b1-6)]GlcNAc
Method in brief: as §1

[34] = target: Man(a1-3)[Man(a1-6)]Man
Method in brief: as §1

[35] = target: Neu5Ac(a2-3)Gal(b1-3)GlcNAc(b1-3)Gal(b1-3)GlcNAc
Method in brief: as §1

[36] = target: Neu5Ac(a2-3)Gal(b1-3)[Fuc(a1-4)]GlcNAc
Method in brief: as §1

[37] = target: Neu5Ac(a2-3)Gal(b1-3)[Neu5Ac(a2-6)]GalNAc
Method in brief: as §1

[38] = target: Neu5Ac(a2-3)Gal(b1-4)GlcNAc
Method in brief: as §1

[39] = target: Neu5Ac(a2-3)Gal(b1-4)GlcNAc(b1-2)Man
Method in brief: as §1

[40] = target: Neu5Ac(a2-3)Gal(b1-4)GlcNAc(b1-3)Gal(b1-3)GlcNAc
Method in brief: as §1

[41] = target: Neu5Ac(a2-3)Gal(b1-4)GlcNAc6S
Method in brief: as §1

[42] = target: Neu5Ac(a2-3)Gal(b1-4)[Fuc(a1-3)]GlcNAc(b1-3)GalNAc
Method in brief: as §1

[43] = target: Neu5Ac(a2-3)Gal(b1-4)[Fuc(a1-3)]GlcNAc6S
Method in brief: as §1

[44] = target: Neu5Ac(a2-6)Gal(b1-4)GlcNAc(b1-2)Man(a1-6)[Gal(b1-4)GlcNAc(b1-2)Man(a1-3)]Man(b1-4)GlcNAc(b1-4)GlcNAc
Method in brief: as §1

[45] = target: Neu5Ac(a2-6)Gal(b1-4)GlcNAc(b1-2)Man(a1-6)[GlcNAc(b1-2)Man(a1-3)]Man(b1-4)GlcNAc(b1-4)GlcNAc
Method in brief: as §1

[46] = target: Neu5Ac(a2-6)Gal(b1-4)GlcNAc(b1-3)Gal(b1-4)GlcNAc(b1-3)Gal(b1-4)GlcNAc(b1-2)Man(a1-3)[Neu5Ac(a2-6)Gal(b1-4)GlcNAc(b1-3)Gal(b1-4)GlcNAc(b1-3)Gal(b1-4)GlcNAc(b1-2)Man(a1-6)]GalNAc
Method in brief: as §1

[47] = target: Neu5Ac(a2-6)GlcNAc(b1-4)GlcNAc
Method in brief: as §1

[48] = target: Neu5Ac(a2-8)Neu5Ac(a2-8)Neu5Ac(a2-3)[Gal(b1-3)GalNAc(b1-4)]Gal(b1-4)Glc
Method in brief: as §1

[49] = target: Neu5Gc(a2-3)Gal(b1-4)Glc
Method in brief: as §1

B1: RbmA (Vibrio cholerae), A0A2H4NFB8 (protein)
chain: MSNFKGSIMNKRHYYLASCLALLFSTASYAEVDCELQPVIEANLSLNQNQLASNGGYISSQLGIRNESCETVKFKYWLSIKGPEGIYFPAKAVVGVDTAQQESDALTDGRMLNVTRGFWVPEYMADGKYTVSLQVVAENGEVFKANQEFVKGGDLNSLPELNGLTIDIKNQFGINSVESTGGFVPFTIDLNNGREGEAKVEFWMTAVGPDGLIIPVHSREKWMIIAGNTFSKVRGINFDKSYPAGEYTINAQVVDIVSGERVEQLMTVVKK
glycan array binding signal (z-score) [1]: 0.097 | glycan array binding signal (z-score) [2]: 3.71 | glycan array binding signal (z-score) [3]: 1.13 | glycan array binding signal (z-score) [4]: -0.42 | glycan array binding signal (z-score) [5]: 0.428 | glycan array binding signal (z-score) [6]: -0.393 | glycan array binding signal (z-score) [7]: -0.735 | glycan array binding signal (z-score) [8]: 2.25 | glycan array binding signal (z-score) [9]: -0.597 | glycan array binding signal (z-score) [10]: -0.564 | glycan array binding signal (z-score) [11]: -0.002 | glycan array binding signal (z-score) [12]: -0.276 | glycan array binding signal (z-score) [13]: 0.837 | glycan array binding signal (z-score) [14]: 0.508 | glycan array binding signal (z-score) [15]: 0.028 | glycan array binding signal (z-score) [16]: -0.082 | glycan array binding signal (z-score) [17]: 0.503 | glycan array binding signal (z-score) [18]: -0.69 | glycan array binding signal (z-score) [19]: -0.734 | glycan array binding signal (z-score) [20]: -0.515 | glycan array binding signal (z-score) [21]: 4.03 | glycan array binding signal (z-score) [22]: 5.93 | glycan array binding signal (z-score) [23]: 7.99 | glycan array binding signal (z-score) [24]: 3.32 | glycan array binding signal (z-score) [25]: -0.99 | glycan array binding signal (z-score) [26]: 2.09 | glycan array binding signal (z-score) [27]: -0.721 | glycan array binding signal (z-score) [28]: 3.48 | glycan array binding signal (z-score) [29]: 4.35 | glycan array binding signal (z-score) [30]: -0.474 | glycan array binding signal (z-score) [31]: 3.92 | glycan array binding signal (z-score) [32]: 0.187 | glycan array binding signal (z-score) [33]: 0.095 | glycan array binding signal (z-score) [34]: 0.76 | glycan array binding signal (z-score) [35]: -0.516 | glycan array binding signal (z-score) [36]: -1.17 | glycan array binding signal (z-score) [37]: 0.382 | glycan array binding signal (z-score) [38]: -0.847 | glycan array binding signal (z-score) [39]: 3.52 | glycan array binding signal (z-score) [40]: -0.862 | glycan array binding signal (z-score) [41]: 3 | glycan array binding signal (z-score) [42]: 3.93 | glycan array binding signal (z-score) [43]: -0.009 | glycan array binding signal (z-score) [44]: -0.289 | glycan array binding signal (z-score) [45]: -0.799 | glycan array binding signal (z-score) [46]: 1.63 | glycan array binding signal (z-score) [47]: -0.396 | glycan array binding signal (z-score) [48]: -0.211 | glycan array binding signal (z-score) [49]: 0.337
